Test results reported in PubChem BioAssay AID1259343 (VanderVen Lab, College of Veterinary Medicine, Cornell …, 2017).
In all, about 6,200 compounds went through this assay and about 2,900 (47%) were called active. Cut-off read from the data, not from the text of the source: active = inhibition above about 50%; inactive = the rest. So high a share suggests a set chosen from earlier hits. This is one part of the list.

Experiment: Mycobacterium tuberculosis growth inhibition, primary screen (AID 1259343)
Conditions: inhibition: at 10 µM, active compounds read high; outcome: 10 uM

| Compound | inhibition |
| --- | --- |
| O=[N+]([O-])c1ccc(Cl)cc1NN=C1C2CC3CC1CC(O)(C3)C2 | 47.3% (inactive) |
| CCCc1cc(NC)n2nc(C)c(-c3ccccc3)c2n1 | 95.4% (active) |
| CN(c1ccccc1)c1nc2ccsc2c(=O)s1 | 58.2% (active) |
| COc1ccc(-c2c(C)noc2-c2ccc(OC)cc2O)cc1 | 16.2% (inactive) |
| COc1ccc(CC2CCN(S(=O)(=O)c3ccc(Cl)cc3)CC2)cc1 | 56.9% (active) |
| CC1(C)CN=c2s/c(=C\c3ccc(Cl)cc3)c(=O)n2C1 | 31.2% (inactive) |
| O=C1NC(=S)SC1=Cc1ccc(F)c(F)c1 | 88.5% (active) |
| CCc1ccccc1NS(=O)(=O)c1cc(Cl)cnc1N | 1.41% (inactive) |
| Nc1ncc(Br)cc1S(=O)(=O)N1CCCCC1 | 77.9% (active) |
| CCCc1cc(=O)[nH]c(SCCOc2ccc(OCC)cc2)n1 | -6.11% (inactive) |
| CN(CCNc1ccc2c(c1)C(=O)CCC2)c1ccccc1 | 75.6% (active) |
| O=C(Nc1ccccc1)c1cccn(OCc2ccccc2F)c1=O | 32.1% (inactive) |
| Cc1nc(-n2nc(-c3ccco3)cc2NC(=O)C2CC2)[nH]c(=O)c1C | 99.8% (active) |
| Nc1ccc(-c2ccc(-c3nc(CCCc4ccccc4)no3)cn2)cn1 | 59.3% (active) |
| O=C(NCC1CCCO1)C12CC3CC(CC(C3)C1)C2 (stereo not given) | 81.2% (active) |
| Cc1ccc(OCC(O)Cn2nnc3ccccc3c2=O)cc1 (stereo not given) | 35% (inactive) |
| CCOC(=O)c1c(CC(C)C)csc1NC=C(C#N)C#N | 100% (active) |
| Oc1c(Cl)cc(Cl)cc1C=NNc1nc2ccccc2s1 | 101% (active) |
| COC(=O)c1nnn(-c2ccc(C)c(C)c2)c1C(=O)OC | 82.4% (active) |
| O=C(c1cc(COc2cccc(C(F)(F)F)c2)on1)N1CCCN(c2ncccn2)CC1 | inactive |
| Fc1cc(F)cc(-c2cncc(COc3ccc(F)cc3F)c2)c1 | 59.7% (active) |
| O=C(O)c1ccc2c(c1)C1C=CCC1C(c1ccc(Br)cc1)N2 (stereo not given) | 66.8% (active) |
| CC1CCCN(Cc2csc(NC(=O)c3cccc(I)c3)n2)C1 (stereo not given) | 50.6% (active) |
| NC(=S)N=C1CCN(c2ccccc2)N1 | 93.8% (active) |
| Cc1ccc(-c2noc(CSc3ncccn3)n2)cc1 | 42.6% (inactive) |
| CCCc1cc(=O)[nH]c(-n2nc(C)cc2NC(=O)c2cccs2)n1 | 100% (active) |
| O=C1/C(=C/c2ccc(O)cc2)C(N2CCOCC2)=NN1c1ccc([N+](=O)[O-])cc1 | 36.6% (inactive) |

| Compound | inhibition |
| --- | --- |
| Clc1cccc(-n2ncc3c(N4CCNCC4)nc(Cc4ccccc4)nc32)c1 | 65.1% (active) |
| O=C1C2=C(Nc3ccccc3S(=O)(=O)C2c2ccc(Cl)cc2)c2ccccc21 (stereo not given) | 66.7% (active) |
| CC1N(C)c2ccc(C=C(C#N)C#N)cc2C1(C)C (stereo not given) | -15.1% (inactive) |
| Cc1ccc(-c2nsc(SCC(=O)Nc3cccc([N+](=O)[O-])c3)n2)cc1 | 71.1% (active) |
| OCC1(CCOc2ccccc2)CCN(c2ncnc3sccc23)CC1 | 20.1% (inactive) |
| COc1cccc(-c2ccccc2NC(=O)C2CCN(CC3CCCCC3)CC2)c1 | 89.8% (active) |
| Cc1nn(S(=O)(=O)c2cccc([N+](=O)[O-])c2)c(C)c1S(=O)(=O)N1CCCC(C)C1 (stereo not given) | -15.4% (inactive) |
| O=C(O)Cc1cc(-c2ccc3c(c2)OCCO3)on1 | 73.2% (active) |
| COc1ccc(F)c(-c2cc(C(=O)NC3CC3)ccn2)c1 | 82.8% (active) |
| CC(CC(=O)Nc1ccccc1-c1nn[nH]n1)CC(C)(C)C (stereo not given) | -15.1% (inactive) |
| N#Cc1c(NC(=O)c2ccco2)sc2c1CCCCC2 | -3.03% (inactive) |
| c1ccc(-c2nc(NCCc3ccccn3)c3ccccc3n2)cc1 | -27% (inactive) |
| CC1CC(OCC(O)CN2CCC(CN3C(=O)c4cccc5cccc(c45)C3=O)CC2)CC(C)(C)C1 (stereo not given) | 90.1% (active) |
| OCC#CCSc1ncnn1-c1ccccc1 | -60.2% (inactive) |
| Cc1ccc(C)n1-c1ccsc1C(=O)NC1CCCC1 | 39.9% (inactive) |
| OCC1O[C@H]([S-])[C@@H](O)C(O)[C@@H]1O.[Au+] (stereo not given in full) | 5.4% (inactive) |
| Cc1cccc(C)c1NC(=O)CN(C)c1cnn(Cc2ccccc2)c(=O)c1Cl | 32.3% (inactive) |
| Nc1nc(Cl)nc2c1ncn2[C@@H]1O[C@H](CO)[C@@H](O)[C@H]1O | 80.5% (active) |
| COC(=O)c1cc(-c2ccc(OC)cc2)on1 | 30.9% (inactive) |
| N#CC1=C2Sc3ccccc3N2C(O)(C(F)(F)F)C(C(=O)C(F)(F)F)=C1 (stereo not given) | 71.5% (active) |
| CN(C)C(CNc1ccc(S(C)(=O)=O)cc1[N+](=O)[O-])c1ccco1 (stereo not given) | -2.26% (inactive) |
| COc1ccccc1N1C(=O)C(Cl)=C(Nc2ccc(S(N)(=O)=O)cc2)C1=O | -0.54% (inactive) |
| COc1ccccc1OCCCCOc1ccccc1Cl | 67.2% (active) |
| O=C1CC(c2ccccc2)CC(=O)C1S(=O)c1ccc(Cl)cc1 (stereo not given) | 58.1% (active) |
| O=S(=O)(Nc1ccc2c(c1)CCC2)c1ccc(F)cc1 | -4.64% (inactive) |
| CC(On1nnc2ccc(Cl)cc21)C(=O)NC(=O)NC1CCCCC1 (stereo not given) | 27.5% (inactive) |
| O=c1c(-c2ccc(O)cc2)coc2cc(O)cc(O)c12 | 50.5% (active) |

| Compound | inhibition |
| --- | --- |
| Cc1sc(NC(=O)c2ccc3c(c2)CC(C)N3S(C)(=O)=O)nc1-c1ccc(F)cc1 (stereo not given) | 44.9% (inactive) |
| CC(C)n1c(CCC(=O)O)ccc1-c1ccc(Br)cc1 | 50.3% (active) |
| CNC(=O)Cc1ccc(-c2cc(OC)ccc2F)cc1 | 57.2% (active) |
| CCOC(=O)C(C)Oc1ccc2c(=O)c(Oc3ccc(OCC)cc3)coc2c1 (stereo not given) | 22.8% (inactive) |
| Cc1ccc(C(=O)O)cc1OCc1csc(Br)c1 | 7.03% (inactive) |
| Cc1ccc(C(=O)NCC2CCCCC2)c(C2CCN(C(=O)c3ccccc3)CC2)n1 | 31.2% (inactive) |
| C=CCNC(=S)Nc1ccc(Cl)cc1Cl | 4.42% (inactive) |
| CCc1c(C)nc(-n2nc(C)cc2NC(=O)c2ccccc2[N+](=O)[O-])[nH]c1=O | 81.9% (active) |
| Cc1c(C(=O)NCc2ccc(Cl)c(Cl)c2)sc(=O)n1CCc1ccccc1 | 35.6% (inactive) |
| CC(C)CCC(C)NC(=O)c1cc(O)cs1 (stereo not given) | 37.3% (inactive) |
| Cn1cc(C(=O)Nc2ccc(Oc3cccc(C#N)c3)cc2)ccc1=O | 23.5% (inactive) |
| CC(C)(CC(=O)O)CC(=O)N1CCC2(CC1)OCc1cc(-c3ccc(C(F)(F)F)cc3)ccc1O2 | 58% (active) |
| CCOc1ccc(CSc2n[nH]c(-c3ccccn3)n2)nc1 | 99.6% (active) |
| CCCc1cc(N2CCCC2)n2nc3nc(C)cc(C)c3c2n1 | 22% (inactive) |
| CC1(C(=O)Nc2nc(-c3cccc(Cl)c3)ns2)CCOCC1 | 89.4% (active) |
| Nc1nc(CSc2nnc(C3CC3)n2C2CC2)nc(Nc2ccc(F)cc2)n1 | -0.78% (inactive) |
| CCCC1CCC(c2ccc(C#N)c(=O)[nH]2)CC1 (stereo not given) | 89.8% (active) |
| CC(=O)NS(=O)(=O)c1ccc(N)cc1 | 60.2% (active) |
| CC1CCc2sc(-c3nn(CN4CCN(c5cnccn5)CC4)c(=S)o3)cc2C1 (stereo not given) | 95.3% (active) |
| CCc1ccc(CNC(=O)Nc2ccc(C#N)cc2)s1 | 56.1% (active) |
| O=C(c1ccc(N2CCCCC2)c([N+](=O)[O-])c1)N1CCc2ccccc21 | 23.8% (inactive) |
| Nc1ncc(Cc2cc(Cl)ccc2Cl)s1 | -17.2% (inactive) |
| O=C(O)C1Nc2c(Cl)cc(Cl)cc2C2C=CCC12 (stereo not given) | 101% (active) |
| CC(=O)C1=C(C(F)(F)F)N(C)C(=S)N(C)C1c1ccccc1 (stereo not given) | 70% (active) |
| c1ccc2oc(N3CCN(Cc4ccc(C5CCCO5)s4)CC3)nc2c1 (stereo not given) | 90.8% (active) |
| Cc1ccc(-c2nc(CN3CCOC(c4ccccc4)C3)cs2)o1 (stereo not given) | 29.6% (inactive) |
| Cc1ccc(-c2cc(C(=O)O)n3nc(C(C)(C)C)cc3n2)cc1 | 103% (active) |

| Compound | inhibition |
| --- | --- |
| O=C(NCCCCCC(=O)N1CCC(c2ccccc2)CC1)OCc1ccccc1 | 70.8% (active) |
| N#CCOc1ccc(NC(=O)CCOc2ccc(F)cc2Cl)cc1 | 81.4% (active) |
| Cc1ccccc1-c1nc(CN2CCN(c3ncc4ccccc4n3)CC2)c(C)o1 | 20.3% (inactive) |
| CC(SC1CCCC1)C(=O)N1CCCC1 (stereo not given) | 52.1% (active) |
| Nc1cc(F)c(N2CC3CCC2C3)cc1C(=O)O (stereo not given) | 36.3% (inactive) |
| O=c1oc2ccccc2c(O)c1C(c1cncs1)c1c(O)c2ccccc2oc1=O | -17.6% (inactive) |
| COc1ccccc1CNC(=O)C1(S(=O)(=O)c2ccc(Cl)cc2)CCCC1 | 2.93% (inactive) |
| CC1CCN(S(=O)(=O)N2CC=C(c3c[nH]c4ccccc34)CC2)CC1 | 29.2% (inactive) |
| COc1ccc(C2C=C(c3ccccc3)Nc3nnnn32)cc1 (stereo not given) | 78.5% (active) |
| O=C(Nc1ccc(F)cc1F)N1CCC(Cc2ccc(-n3cccc3)cc2)CC1 | 51% (active) |
| O=C(CSc1ncnc2c1nnn2-c1ccc(F)cc1)OCc1ccccc1 | 2.43% (inactive) |
| Brc1ccc(CSc2nc3ncccc3[nH]2)cc1 | 34% (inactive) |
| CCOc1ccc(C(=O)Nc2cc(C)nn2-c2nc(C)c(CC)c(=O)[nH]2)cc1OCC | -21.9% (inactive) |
| O=C(CCl)Nc1ncc(Cc2ccccc2Cl)s1 | 92.7% (active) |
| CCCc1nc(CN2Cc3ccccc3-c3ccccc3C2)no1 | -15.3% (inactive) |
| CCCCSc1n[nH]c(=S)s1 | -27% (inactive) |
| CCCSc1nnc2c(n1)OC=Nc1ccc(Br)cc1-2 | 87.8% (active) |
| Cc1nc2sc(C)c(C)n2c(=O)c1NC(=O)c1ccc(-c2ccccc2)cc1 | 34.6% (inactive) |
| CCN1C(=Cc2cc(C)[n+](C3CCCCC3)c(C)c2)Sc2ccccc21 | -19.4% (inactive) |
| CCCS(=O)(=O)NCc1nc(NCCCc2ccccc2)c2ccccc2n1 | 33.8% (inactive) |
| CCCCC(CC)CNS(=O)(=O)c1cccc(F)c1 (stereo not given) | 45.9% (inactive) |
| Cc1cc(=O)[nH]c(-n2nc(C)cc2NC(=O)C(C)(C)Oc2ccc(Cl)cc2)n1 | 101% (active) |
| CC(C)OCCCNC(=O)Cc1cc(-c2ccc(F)cc2F)on1 | 36.4% (inactive) |
| c1ccc(Sc2c(-c3ccccc3)nc3sccn23)cc1 | 34.5% (inactive) |
